The supplement of paper PMC6897291

How the values were obtained:
U-2932 [1] = experiment: growth inhibition by drug alone (1 - RLU/untreated control) (fraction); higher = stronger inhibition; conditions: 177Lu-lilotomab satetraxetan 0 ug/ml
In short: (§1)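 RIVA or U-2932 cells, untreated or pretreated 18 h with a radiolabelled anti-CD37 antibody conjugate (~600 MBq/mg; 0.5 µg/ml RIVA, 1 µg/ml U-2932), were washed and seeded at 3,000 cells/well on plates pre-printed with the Selleck Cambridge Cancer Compound library. Doses were 10/100 nM (RIVA) or 10/1,000 nM (U-2932). RealTime-Glo luminescence was read daily from day 3 after 1 h at 37°C. Growth inhibition is 1 − RLU/mean of 48 untreated no-drug wells per plate.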

RIVA [2] = experiment: as above; conditions: 177Lu-lilotomab satetraxetan 0 ug/ml
In short: as §1

U-2932 [3] = experiment: growth inhibition by drug plus 177Lu-lilotomab satetraxetan (1 - RLU/untreated control) (fraction); higher = stronger inhibition; conditions: 177Lu-lilotomab satetraxetan 1 ug/ml
In short: as §1

RIVA [4] = experiment: as above; conditions: 177Lu-lilotomab satetraxetan 0.5 ug/ml
In short: as §1

CC(=O)Nc1cccc(-n2c(=O)n(C3CC3)c(=O)c3c(Nc4ccc(I)cc4F)n(C)c(=O)c(C)c32)c1
growth inhibition by drug alone (U-2932 [1]; 10 nM, time (day): 3): 0.103 | growth inhibition by drug alone (U-2932 [1]; 10 nM, time (day): 4): 0.0992 | growth inhibition by drug alone (U-2932 [1]; 10 nM, time (day): 5): 0.0497 | growth inhibition by drug alone (U-2932 [1]; 10 nM, time (day): 6): 0.109 | growth inhibition by drug alone (U-2932 [1]; 1000 nM, time (day): 3): 0.311 | growth inhibition by drug alone (U-2932 [1]; 1000 nM, time (day): 4): 0.328 | growth inhibition by drug alone (U-2932 [1]; 1000 nM, time (day): 5): 0.215 | growth inhibition by drug alone (U-2932 [1]; 1000 nM, time (day): 6): 0.243 | growth inhibition by drug alone (RIVA [2]; 10 nM, time (day): 3): 0.0319 | growth inhibition by drug alone (RIVA [2]; 10 nM, time (day): 4): 0.00936 | growth inhibition by drug alone (RIVA [2]; 10 nM, time (day): 5): -0.0739 | growth inhibition by drug alone (RIVA [2]; 10 nM, time (day): 6): -0.235 | growth inhibition by drug alone (RIVA [2]; 100 nM, time (day): 3): 0.213 | growth inhibition by drug alone (RIVA [2]; 100 nM, time (day): 4): 0.171 | growth inhibition by drug alone (RIVA [2]; 100 nM, time (day): 5): 0.0872 | growth inhibition by drug alone (RIVA [2]; 100 nM, time (day): 6): -0.0469 | growth inhibition by drug plus 177Lu-lilotomab satetraxetan (U-2932 [3]; 10 nM, time (day): 3): 0.124 | growth inhibition by drug plus 177Lu-lilotomab satetraxetan (U-2932 [3]; 10 nM, time (day): 4): 0.133 | growth inhibition by drug plus 177Lu-lilotomab satetraxetan (U-2932 [3]; 10 nM, time (day): 5): 0.11 | growth inhibition by drug plus 177Lu-lilotomab satetraxetan (U-2932 [3]; 10 nM, time (day): 6): 0.234 | growth inhibition by drug plus 177Lu-lilotomab satetraxetan (U-2932 [3]; 1000 nM, time (day): 3): 0.319 | growth inhibition by drug plus 177Lu-lilotomab satetraxetan (U-2932 [3]; 1000 nM, time (day): 4): 0.326 | growth inhibition by drug plus 177Lu-lilotomab satetraxetan (U-2932 [3]; 1000 nM, time (day): 5): 0.258 | growth inhibition by drug plus 177Lu-lilotomab satetraxetan (U-2932 [3]; 1000 nM, time (day): 6): 0.328 | growth inhibition by drug plus 177Lu-lilotomab satetraxetan (RIVA [4]; 10 nM, time (day): 3): 0.463 | growth inhibition by drug plus 177Lu-lilotomab satetraxetan (RIVA [4]; 10 nM, time (day): 4): 0.488 | growth inhibition by drug plus 177Lu-lilotomab satetraxetan (RIVA [4]; 10 nM, time (day): 5): 0.477 | growth inhibition by drug plus 177Lu-lilotomab satetraxetan (RIVA [4]; 10 nM, time (day): 6): 0.465 | growth inhibition by drug plus 177Lu-lilotomab satetraxetan (RIVA [4]; 100 nM, time (day): 3): 0.507 | growth inhibition by drug plus 177Lu-lilotomab satetraxetan (RIVA [4]; 100 nM, time (day): 4): 0.487 | growth inhibition by drug plus 177Lu-lilotomab satetraxetan (RIVA [4]; 100 nM, time (day): 5): 0.455 | growth inhibition by drug plus 177Lu-lilotomab satetraxetan (RIVA [4]; 100 nM, time (day): 6): 0.407

CNC(=O)[C@@H](NC(=O)[C@H](CC(C)C)[C@H](O)C(=O)NO)C(C)(C)C [Marimastat]
growth inhibition by drug alone (U-2932 [1]; 10 nM, time (day): 3): -0.0984 | growth inhibition by drug alone (U-2932 [1]; 10 nM, time (day): 4): -0.0992 | growth inhibition by drug alone (U-2932 [1]; 10 nM, time (day): 5): -0.103 | growth inhibition by drug alone (U-2932 [1]; 10 nM, time (day): 6): -0.269 | growth inhibition by drug alone (U-2932 [1]; 1000 nM, time (day): 3): -0.124 | growth inhibition by drug alone (U-2932 [1]; 1000 nM, time (day): 4): -0.117 | growth inhibition by drug alone (U-2932 [1]; 1000 nM, time (day): 5): -0.167 | growth inhibition by drug alone (U-2932 [1]; 1000 nM, time (day): 6): -0.336 | growth inhibition by drug alone (RIVA [2]; 10 nM, time (day): 3): -0.274 | growth inhibition by drug alone (RIVA [2]; 10 nM, time (day): 4): -0.343 | growth inhibition by drug alone (RIVA [2]; 10 nM, time (day): 5): -0.475 | growth inhibition by drug alone (RIVA [2]; 10 nM, time (day): 6): -0.556 | growth inhibition by drug alone (RIVA [2]; 100 nM, time (day): 3): -0.508 | growth inhibition by drug alone (RIVA [2]; 100 nM, time (day): 4): -0.486 | growth inhibition by drug alone (RIVA [2]; 100 nM, time (day): 5): -0.476 | growth inhibition by drug alone (RIVA [2]; 100 nM, time (day): 6): -0.599 | growth inhibition by drug plus 177Lu-lilotomab satetraxetan (U-2932 [3]; 10 nM, time (day): 3): -0.127 | growth inhibition by drug plus 177Lu-lilotomab satetraxetan (U-2932 [3]; 10 nM, time (day): 4): -0.0607 | growth inhibition by drug plus 177Lu-lilotomab satetraxetan (U-2932 [3]; 10 nM, time (day): 5): 0.00218 | growth inhibition by drug plus 177Lu-lilotomab satetraxetan (U-2932 [3]; 10 nM, time (day): 6): 0.096 | growth inhibition by drug plus 177Lu-lilotomab satetraxetan (U-2932 [3]; 1000 nM, time (day): 3): -0.0404 | growth inhibition by drug plus 177Lu-lilotomab satetraxetan (U-2932 [3]; 1000 nM, time (day): 4): -0.014 | growth inhibition by drug plus 177Lu-lilotomab satetraxetan (U-2932 [3]; 1000 nM, time (day): 5): 0.0136 | growth inhibition by drug plus 177Lu-lilotomab satetraxetan (U-2932 [3]; 1000 nM, time (day): 6): 0.157

O=C(Nc1ccc(OC(F)(F)F)cc1)c1sccc1NCc1ccnc2ccccc12
growth inhibition by drug alone (U-2932 [1]; 10 nM, time (day): 3): 0.0561 | growth inhibition by drug alone (U-2932 [1]; 10 nM, time (day): 4): -0.00441 | growth inhibition by drug alone (U-2932 [1]; 10 nM, time (day): 5): -0.0537 | growth inhibition by drug alone (U-2932 [1]; 10 nM, time (day): 6): -0.177 | growth inhibition by drug alone (U-2932 [1]; 1000 nM, time (day): 3): 0.00246 | growth inhibition by drug alone (U-2932 [1]; 1000 nM, time (day): 4): -0.0266 | growth inhibition by drug alone (U-2932 [1]; 1000 nM, time (day): 5): -0.0424 | growth inhibition by drug alone (U-2932 [1]; 1000 nM, time (day): 6): -0.000118 | growth inhibition by drug alone (RIVA [2]; 10 nM, time (day): 3): -0.0142 | growth inhibition by drug alone (RIVA [2]; 10 nM, time (day): 4): -0.0478 | growth inhibition by drug alone (RIVA [2]; 10 nM, time (day): 5): -0.122 | growth inhibition by drug alone (RIVA [2]; 10 nM, time (day): 6): -0.26 | growth inhibition by drug alone (RIVA [2]; 100 nM, time (day): 3): -0.426 | growth inhibition by drug alone (RIVA [2]; 100 nM, time (day): 4): -0.341 | growth inhibition by drug alone (RIVA [2]; 100 nM, time (day): 5): -0.386 | growth inhibition by drug alone (RIVA [2]; 100 nM, time (day): 6): -0.562 | growth inhibition by drug plus 177Lu-lilotomab satetraxetan (U-2932 [3]; 10 nM, time (day): 3): -0.0212 | growth inhibition by drug plus 177Lu-lilotomab satetraxetan (U-2932 [3]; 10 nM, time (day): 4): 0.051 | growth inhibition by drug plus 177Lu-lilotomab satetraxetan (U-2932 [3]; 10 nM, time (day): 5): 0.0902 | growth inhibition by drug plus 177Lu-lilotomab satetraxetan (U-2932 [3]; 10 nM, time (day): 6): 0.117 | growth inhibition by drug plus 177Lu-lilotomab satetraxetan (U-2932 [3]; 1000 nM, time (day): 3): -0.0347 | growth inhibition by drug plus 177Lu-lilotomab satetraxetan (U-2932 [3]; 1000 nM, time (day): 4): 0.0399 | growth inhibition by drug plus 177Lu-lilotomab satetraxetan (U-2932 [3]; 1000 nM, time (day): 5): 0.0489 | growth inhibition by drug plus 177Lu-lilotomab satetraxetan (U-2932 [3]; 1000 nM, time (day): 6): 0.0855

COc1ccc(CCN(C)CCCOc2ccc(S(=O)(=O)c3c(C(C)C)n(C)c4ccccc34)cc2)cc1OC
growth inhibition by drug alone (U-2932 [1]; 10 nM, time (day): 3): 0.0869 | growth inhibition by drug alone (U-2932 [1]; 10 nM, time (day): 4): 0.0667 | growth inhibition by drug alone (U-2932 [1]; 10 nM, time (day): 5): 0.0917 | growth inhibition by drug alone (U-2932 [1]; 10 nM, time (day): 6): -0.0299 | growth inhibition by drug alone (U-2932 [1]; 1000 nM, time (day): 3): 0.0603 | growth inhibition by drug alone (U-2932 [1]; 1000 nM, time (day): 4): 0.0699 | growth inhibition by drug alone (U-2932 [1]; 1000 nM, time (day): 5): -0.0056 | growth inhibition by drug alone (U-2932 [1]; 1000 nM, time (day): 6): -0.132 | growth inhibition by drug alone (RIVA [2]; 10 nM, time (day): 3): 0.00966 | growth inhibition by drug alone (RIVA [2]; 10 nM, time (day): 4): 0.000445 | growth inhibition by drug alone (RIVA [2]; 10 nM, time (day): 5): -0.0789 | growth inhibition by drug alone (RIVA [2]; 10 nM, time (day): 6): -0.342 | growth inhibition by drug alone (RIVA [2]; 100 nM, time (day): 3): -0.377 | growth inhibition by drug alone (RIVA [2]; 100 nM, time (day): 4): -0.25 | growth inhibition by drug alone (RIVA [2]; 100 nM, time (day): 5): -0.308 | growth inhibition by drug alone (RIVA [2]; 100 nM, time (day): 6): -0.545 | growth inhibition by drug plus 177Lu-lilotomab satetraxetan (U-2932 [3]; 10 nM, time (day): 3): 0.0456 | growth inhibition by drug plus 177Lu-lilotomab satetraxetan (U-2932 [3]; 10 nM, time (day): 4): 0.0938 | growth inhibition by drug plus 177Lu-lilotomab satetraxetan (U-2932 [3]; 10 nM, time (day): 5): 0.156 | growth inhibition by drug plus 177Lu-lilotomab satetraxetan (U-2932 [3]; 10 nM, time (day): 6): 0.171 | growth inhibition by drug plus 177Lu-lilotomab satetraxetan (U-2932 [3]; 1000 nM, time (day): 3): 0.135 | growth inhibition by drug plus 177Lu-lilotomab satetraxetan (U-2932 [3]; 1000 nM, time (day): 4): 0.145 | growth inhibition by drug plus 177Lu-lilotomab satetraxetan (U-2932 [3]; 1000 nM, time (day): 5): 0.18 | growth inhibition by drug plus 177Lu-lilotomab satetraxetan (U-2932 [3]; 1000 nM, time (day): 6): 0.298 | growth inhibition by drug plus 177Lu-lilotomab satetraxetan (RIVA [4]; 10 nM, time (day): 3): 0.605 | growth inhibition by drug plus 177Lu-lilotomab satetraxetan (RIVA [4]; 10 nM, time (day): 4): 0.642 | growth inhibition by drug plus 177Lu-lilotomab satetraxetan (RIVA [4]; 10 nM, time (day): 5): 0.664 | growth inhibition by drug plus 177Lu-lilotomab satetraxetan (RIVA [4]; 10 nM, time (day): 6): 0.661 | growth inhibition by drug plus 177Lu-lilotomab satetraxetan (RIVA [4]; 100 nM, time (day): 3): 0.48 | growth inhibition by drug plus 177Lu-lilotomab satetraxetan (RIVA [4]; 100 nM, time (day): 4): 0.536 | growth inhibition by drug plus 177Lu-lilotomab satetraxetan (RIVA [4]; 100 nM, time (day): 5): 0.542 | growth inhibition by drug plus 177Lu-lilotomab satetraxetan (RIVA [4]; 100 nM, time (day): 6): 0.544
